MCL1 BIM primary: inhibitors of MCL1 binding to BIM-BH3, primary screen, biochemical, fluorescence polarization. 320,000 compounds, 0.68% hits. GST-MCL1 / FITC-Bim-BH3 fluorescence polarization. inhibition, % at 10.9 µM. Induced myeloid leukemia cell differentiation protein Mcl-1 (Homo sapiens), Q07820. AID 2057, 2009;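 active = inhibition above the mean inhibition of all tested compounds plus 3 SD, set per campaign, cut at about 40% in these data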;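 also: 0% = DMSO wells and 100% = unlabeled Bim-BH3 peptide control; higher means more loss of mP so more displacement of Bim peptide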
Target sequence (Q07820 whole entry, looked up): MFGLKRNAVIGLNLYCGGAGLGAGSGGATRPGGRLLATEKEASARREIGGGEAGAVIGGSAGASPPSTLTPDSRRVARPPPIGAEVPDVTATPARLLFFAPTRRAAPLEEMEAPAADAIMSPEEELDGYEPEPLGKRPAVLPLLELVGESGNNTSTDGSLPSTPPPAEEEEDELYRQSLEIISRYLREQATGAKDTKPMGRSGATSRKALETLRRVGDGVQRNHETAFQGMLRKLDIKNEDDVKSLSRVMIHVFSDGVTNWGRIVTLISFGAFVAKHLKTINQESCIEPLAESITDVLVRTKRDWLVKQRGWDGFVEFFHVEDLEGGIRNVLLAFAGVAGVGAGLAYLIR
Mcl1-Noxa inh: Mcl-1/Noxa binding inhibitors, primary screen, biochemical, TR-FRET, 1536-well; Induced myeloid leukemia cell differentiation protein Mcl-1 (Homo sapiens), Q07820; TR-FRET Mcl-1/Noxa peptide binding, 2 h; inhibition, % at 21.7 µM; AID 1022, 2008; 220,000 compounds, 1.5% hits;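 active = compounds that cut the protein-peptide binding signal by more than 50% relative to plate controls in a single-dose test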;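 also: His-tagged Mcl-1 with rhodamine Noxa BH3 peptide and terbium anti-His antibody; 0% = Mcl-1 plus Noxa peptide wells and 100% = peptide-only wells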
Mcl1-Bid inh: Mcl-1/Bid binding inhibitors, primary screen, biochemical, TR-FRET, 1536-well. TR-FRET Mcl-1/Bid-Dy647 peptide binding. inhibition, % at 21.7 µM. 220,000 compounds, 0.97% hits. AID 1021, 2008;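 active = compounds that cut the binding signal by more than half at the single screening dose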;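 also: His-tagged Mcl-1 with europium anti-His antibody binding Bid BH3 peptide; 0% = Mcl-1 plus peptide wells and 100% = peptide-only wells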
Mcl-1 Bim block: inhibitors of Bim peptide binding to Mcl-1, primary screen, biochemical, bead-based flow cytometry, multiplex; Induced myeloid leukemia cell differentiation protein Mcl-1 (Homo sapiens), Q07820; Bim peptide-Mcl-1 binding; inhibition, % at 10 µM; 190,000 compounds, 0.1% hits; in the data active = inhibition above about 40%;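 also: 0% = no compound tracer wells and 100% = peptide blocker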
The depositor's hits bear a star; / = no result shown. Only some compounds are listed: those with a hit (about 2% of all), similar ones and a draw of the others.

SMILES	MCL1 BIM primary	Mcl1-Noxa inh	Mcl1-Bid inh	Mcl-1 Bim block
COC(=O)C1=C(C)N(Cc2ccco2)C(=O)N[C@H]1c1cccc(C(F)(F)F)c1	-2.4	19.0	37.9	-2.0
Cc1ccc(-c2nnc(OCc3nc4ccccc4n3C)c3ccccc23)cc1	5.5	/	/	/
O=C1N=C(c2ccccc2)S/C1=C\c1cccs1	13.2	72.4*	-27.6	-8.0
CC1(c2ccccc2)NC(=O)N(NC(=O)COC(=O)c2cc(Br)ccc2O)C1=O (stereo unspecified)	-4.4	/	/	/
CCOc1cccc(C(=O)Nc2ccc(N(CC)CC)cc2)c1	6.4	64.8*	-29.8	0.0
O=c1c(=NNc2ccccc2Cl)c(=O)c2ccccc12	/	33.2	56.8*	-3.0
COc1ccc(Nc2ncc(C(=O)N3CCN(c4ccc(F)cc4)CC3)c3ccccc23)cc1	-4.8	12.4	99.2*	0.0
CN(C)c1ccc(N=c2sc3ccccc3n2C)cc1	30.1	101.3*	33.1	1.0
CCOC(=O)c1cc2c(=O)n3ccccc3nc2n(Cc2ccco2)c1=NC(=O)c1ccccc1OCC	24.5	18.5	-15.4	2.0
CC(=O)Nc1ccc(C(=O)NC(CC(=O)O)c2ccc(Cl)cc2)cc1 (stereo unspecified)	-3.7	-2.7	10.4	0.0
CN(C)c1ccc(/C=C/c2ccc3ccccc3[n+]2C)cc1	-12.2	47.1	-57.2	-7.0
COc1ccc(-c2csc(NC(=S)NC(=O)/C=C/c3ccc(C(C)C)cc3)n2)cc1OC	6.2	/	/	/
COCCn1cnc2c(c1=O)c1nc3ccccc3nc1n2/N=C/c1ccc(OC)c(OC)c1	12.8	51.0*	-7.5	/
CCOC(=O)c1c(C)c(C(=O)NCCOC)c(C)n1CC	4.4	11.6	-25.2	-3.0
COc1ccccc1N1CCN(CC(=O)c2c(C)[nH]c3ccccc23)CC1	-5.4	-8.5	75.7*	-2.0
CCc1ccc(C(=O)NC2CCCCC2)s1	3.9	-3.5	61.4*	-3.0
Cc1cc(C)cc(C(=O)Nn2cnnc2)c1	6.1	/	/	/
CCC(C(=O)Nc1cccc(C(=O)O)c1C)c1ccccc1 (stereo unspecified)	-0.1	11.2	-31.2	0.0
Cc1nnc(-c2cccc(Br)c2)c2cn(-c3ccc(Br)cc3)nc12	0.3	15.5	56.1*	-1.0
O=[N+]([O-])c1cc(/C=N/n2c(-c3cccnc3)n[nH]c2=S)ccc1Cl	0.1	69.6*	-24.8	0.0
COc1ccc(/C(C)=N/NC(=O)CNC(=O)c2cccnc2)c(OC)c1	-7.1	/	/	/
Cc1cccn2c(=O)c3cc(C(=O)NCc4ccco4)c(=N)n(CCOCCO)c3nc12	43.2*	33.4	-49.0	4.0
Cc1c(Cl)cccc1Nc1nc(N)nc(CSc2nc3ccccc3s2)n1	8.1	10.3	14.9	0.0
CCc1ccc(NC(=O)NCC2CCN(c3ccc(OC)cc3)C2)cc1 (stereo unspecified)	5.1	73.3*	-129.4	/
O=c1[nH][nH]c2c(N=Cc3ccccc3O)ccc(F)c12	/	94.5*	-156.8	/
SMILES	MCL1 BIM primary	Mcl1-Noxa inh	Mcl1-Bid inh	Mcl-1 Bim block
O=C1N=c2ccccc2=C1c1c(O)n(-c2cccc(F)c2)[nH]c1=O	22.8	102.3*	72.7*	-10.0
COc1cccc(/C=c2/s/c(=C(\C#N)C(=O)N3CCOCC3)n(-c3ccccc3)c2=O)c1	8.9	43.1	53.1*	3.0
CCOC(=O)c1ccccc1NC(=O)c1ccc2nccnc2c1	6.5	51.0*	-44.9	-1.0
CCOC(=O)C1=C(O)/C(=C\c2ccc(CNS(=O)(=O)c3ccc(Br)cc3)o2)N=C1C	37.1	57.0*	-65.2	-1.0
CN(CC(=O)Nc1cccc(F)c1)C(=O)c1cc(S(=O)(=O)N(C)C)ccc1N1CCCC1	2.9	/	/	/
C=CCOc1ccc(CNCC2CCCO2)cc1 (stereo unspecified)	8.8	/	/	/
COC(=O)c1ccc(NC(=O)CSc2nncn2-c2ccccn2)cc1	1.6	/	/	/
O=C1c2cccc3cccc(c23)C(=O)N1OS(=O)(=O)c1ccc(Br)cc1	-3.4	19.2	-19.9	-1.0
O=C(c1cnn(C(=O)CN2CCCC2=O)c1)c1ccccc1O	-5.0	/	/	/
COc1ccc2nc(NC(=O)CSC(C)C(=O)Nc3cc(C)on3)sc2c1 (stereo unspecified)	0.6	/	/	/
O=[N+]([O-])c1ccc(O)c(/C=N/NC(=S)Nc2ccc(Cl)cc2Cl)c1	9.6	20.3	-96.8	/
Cc1sc(-n2c(C)cc(/C=C3\SC(=S)NC3=O)c2C)c(C#N)c1C	-56.2	75.5*	-56.3	0.0

Screening data (PubChem)
